Screens: PubChem BioAssay, Center for Chemical Genomics, University of Michigan
Dicer processing: inhibitors of human Dicer processing of pre-microRNA; cat-ELCCA pre-miR-21 Dicer processing, chemiluminescence; hits give high values; z-score at 25 µM; hit rate 6% among 47,000; AID 1347074; in the data active = z-score above about 3, passing the limit was not always enough;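 also: higher signal means more uncleaved substrate so more Dicer inhibition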
Target sequence (Q9UPY3 whole entry, looked up): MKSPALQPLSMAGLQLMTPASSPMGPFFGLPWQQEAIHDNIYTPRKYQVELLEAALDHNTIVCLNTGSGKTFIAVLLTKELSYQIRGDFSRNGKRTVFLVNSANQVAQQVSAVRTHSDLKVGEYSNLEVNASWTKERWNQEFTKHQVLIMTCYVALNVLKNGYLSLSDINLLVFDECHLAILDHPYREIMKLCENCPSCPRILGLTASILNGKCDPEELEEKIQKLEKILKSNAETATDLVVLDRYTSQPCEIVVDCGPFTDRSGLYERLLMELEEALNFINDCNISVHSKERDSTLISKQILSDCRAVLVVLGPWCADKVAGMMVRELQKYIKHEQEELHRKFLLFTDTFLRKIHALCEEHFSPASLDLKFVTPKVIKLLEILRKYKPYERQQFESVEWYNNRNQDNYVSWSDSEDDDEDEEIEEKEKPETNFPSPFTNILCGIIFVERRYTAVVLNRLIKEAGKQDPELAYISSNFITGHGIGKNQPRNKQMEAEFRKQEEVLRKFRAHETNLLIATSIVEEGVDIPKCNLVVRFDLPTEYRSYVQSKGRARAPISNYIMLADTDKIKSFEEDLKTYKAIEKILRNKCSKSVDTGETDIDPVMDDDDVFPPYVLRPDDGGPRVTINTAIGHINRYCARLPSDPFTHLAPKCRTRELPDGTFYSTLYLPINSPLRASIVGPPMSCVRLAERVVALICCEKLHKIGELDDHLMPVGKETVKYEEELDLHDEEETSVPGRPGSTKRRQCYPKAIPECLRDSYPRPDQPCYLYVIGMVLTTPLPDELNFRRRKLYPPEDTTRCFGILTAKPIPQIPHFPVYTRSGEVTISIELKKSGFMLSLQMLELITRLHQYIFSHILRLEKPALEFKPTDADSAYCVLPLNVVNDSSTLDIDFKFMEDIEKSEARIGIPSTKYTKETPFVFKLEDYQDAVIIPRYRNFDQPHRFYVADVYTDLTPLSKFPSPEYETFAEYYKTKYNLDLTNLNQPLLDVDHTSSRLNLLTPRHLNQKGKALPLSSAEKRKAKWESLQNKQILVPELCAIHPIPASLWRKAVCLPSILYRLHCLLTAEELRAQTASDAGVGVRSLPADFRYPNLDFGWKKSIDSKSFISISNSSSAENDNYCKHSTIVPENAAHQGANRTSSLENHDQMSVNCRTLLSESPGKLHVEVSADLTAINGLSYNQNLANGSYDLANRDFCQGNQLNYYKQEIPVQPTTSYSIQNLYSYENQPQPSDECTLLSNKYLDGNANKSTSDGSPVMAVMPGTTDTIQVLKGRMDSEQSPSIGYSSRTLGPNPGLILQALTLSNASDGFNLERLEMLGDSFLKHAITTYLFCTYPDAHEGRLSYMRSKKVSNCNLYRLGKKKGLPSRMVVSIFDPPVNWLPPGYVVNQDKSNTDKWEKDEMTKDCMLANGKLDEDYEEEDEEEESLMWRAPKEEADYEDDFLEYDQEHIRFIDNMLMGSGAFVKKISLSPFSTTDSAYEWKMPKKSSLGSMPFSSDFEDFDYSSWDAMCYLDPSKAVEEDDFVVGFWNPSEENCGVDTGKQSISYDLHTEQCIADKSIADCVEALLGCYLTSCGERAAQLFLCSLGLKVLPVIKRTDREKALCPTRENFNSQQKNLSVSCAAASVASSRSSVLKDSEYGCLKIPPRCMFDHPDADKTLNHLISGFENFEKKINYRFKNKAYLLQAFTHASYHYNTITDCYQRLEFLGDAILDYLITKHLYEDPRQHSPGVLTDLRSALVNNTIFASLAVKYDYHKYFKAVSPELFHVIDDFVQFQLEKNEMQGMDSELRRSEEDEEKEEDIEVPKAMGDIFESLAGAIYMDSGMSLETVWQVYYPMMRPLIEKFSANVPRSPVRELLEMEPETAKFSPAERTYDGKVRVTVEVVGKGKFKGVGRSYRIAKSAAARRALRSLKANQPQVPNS
Large screens that a line does not name were inactive. Shown is part of a subset that was picked to be rich in hits.

N#Cc1nc(COc2ccccc2Cl)oc1N1CCCC1	none
CC1=NN(c2ccc(C(=O)O)cc2)C(=O)C1	none
CCCC(=O)c1cc2cc(Br)ccc2oc1=O	none
COc1ccc(S(=O)(=O)N2CCCN(S(=O)(=O)c3ccc(OC)cc3)CC2)cc1	none
COc1cc(C)nc(N(CCO)CCO)n1	Dicer processing 5.9
COc1ccc(C2CC(=O)C=C(NC3Cc4ccccc4C3)C2)cc1 (stereo unspecified)	none
C=CCOc1ccc(C2c3c(oc4ccc(C)cc4c3=O)C(=O)N2CCCN(C)C)cc1OCC (stereo unspecified)	none
Cc1ccccc1C(=O)N(Cc1ccc(Br)cc1)c1ccc(F)cc1	none
COc1ccc(C2Nc3ccc(C)cc3-c3cc(C)nn32)cc1O (stereo unspecified)	none
Cc1cc2n(n1)C(c1ccc(O)cc1)Nc1c(C)cccc1-2 (stereo unspecified)	Dicer processing 4.8
O=C1CSC(=O)N1c1ccc(C(F)(F)F)cc1	Dicer processing 3.93
CC(C)S(=O)(=O)c1cnc(-c2ccc(Cl)cc2)nc1N	none
CSC(N)=Nc1cc(Cl)ccc1Cl	none
Cc1cc(-c2noc(COc3ccccc3F)n2)c2ccccc2n1	none
Cc1ccc(-c2nnc(SCC(=O)OC(C)C)o2)cc1	none
CCOC(=O)c1nnc2c3c(-c4ccccc4)c(-c4ccccc4)nnc3nn2c1C	none
CC(=O)OCC12c3ccccc3C(COC(C)=O)(c3ccccc31)C1C(=O)N(c3ccccc3)C(=O)C12 (stereo unspecified)	none
NNC(=O)/C(=C\c1ccccc1Cl)NC(=O)c1ccccc1	none
COC(=O)c1ccc2nsnc2c1	Dicer processing 3.8
COC(=O)C1=C(C)Nc2nc3ccccc3n2C1c1sccc1C (stereo unspecified)	none
N=C1C(=S)N(c2ccc(Cl)c(Cl)c2)C(=O)N1c1ccc(Cl)c(Cl)c1	none
CC(C)(C)C(=O)NCCNC(=O)c1nonc1N	none
O=C(CSc1nccc(-c2cccs2)n1)Nc1ccccc1	none
O=[N+]([O-])c1cc(C(F)(F)F)c(Sc2ccccn2)cc1Sc1ccccn1	none
O=C(CSc1ccc(Cl)cc1)Nc1ccc(F)cc1	none
Cc1ccc(/C(O)=C2/C(=O)C(=O)N(CCN3CCOCC3)C23C(=O)N(C)c2ccccc23)cc1F (stereo unspecified)	Dicer processing 4.2
CN(C)c1ccc(NS(=O)(=O)c2ccc(-c3csnn3)cc2)cc1	Dicer processing 7
Cc1ccc(-n2c(-c3ccc(Cl)cc3)cn3c4c(=O)n(C)c(=O)n(C)c4nc23)cc1N	none
CC(=O)C(Sc1nnnn1-c1ccccc1)C(C)=O	none
CN(CCO)CC(O)Cn1c2ccc(Cl)cc2c2cc(Cl)ccc21 (stereo unspecified)	none
O=C1NC(=S)N/C1=C/c1cccs1	Dicer processing 4.1
O=C(CSc1nnc(-c2ccccc2)o1)c1ccccc1	none
NNC(=O)C1CCN(c2ncc(C(F)(F)F)cc2Cl)CC1	none
CCSCCOC(=O)C1=C(C)NC2=C(C(=O)CCC2)C1c1ccccc1OC(C)C (stereo unspecified)	none
c1ccc(-c2csc(NN=C3C4CC5CC(C4)CC3C5)n2)cc1	none
COc1ccc(OCc2nc(C#N)c(N3CCC(C(N)=O)CC3)o2)cc1	none
COC(=O)c1sccc1NC(=O)C(Cl)Cl	none
COC(=O)C1=C(C)Nc2ncnn2C1c1ccc(O)cc1 (stereo unspecified)	none
CN1CCN(c2ncnc3sc4c(c23)CCCC4)CC1	Dicer processing 3.1
O=C1CC(c2ccc(Cl)cc2)c2cc3c(cc2N1)OCO3 (stereo unspecified)	Dicer processing 3.6
c1ccc(-c2c(-c3ccccc3)n(Cc3ccco3)c3ncnc(NCCCn4ccnc4)c23)cc1	Dicer processing 3.9
CSC(N)=Nc1cccc(Cl)c1Cl	none
CC(C)(C)NS(=O)(=O)c1ccc2c(c1)oc(=O)c1cc(S(=O)(=O)NC(C)(C)C)ccc12	none
CO[C@H]1O[C@H](CO)[C@@H](OC(C)=O)[C@H](OC(C)=O)[C@H]1OC(C)=O	none
O=C1/C(=C/c2ccco2)COC/C1=C\c1ccco1	none
CCOc1ccc2c(c1)C(C)=CC(C)(C)N2C(=O)Nc1ccc(F)cc1	none
NS(=O)(=O)c1ccc(Nc2nc(-c3cccnc3)cs2)cc1	none
COc1ccc(S(=O)(=O)N(C(=O)C(C)C)c2ccc3oc(=O)sc3c2)cc1OC	none
Cn1c2c(c(=O)n(C)c1=O)CN(CCCCCCO)CN2	none
CCNC(=S)N/N=C/c1cc(OC)c(OC)c(OC)c1	none
CCOC(=O)/C(C)=N/Nc1cc(C)cc(C)c1	none
COc1cccc(C2Nc3cccc4cccc(c34)N2)c1O	none
COC(=O)c1ccc(S(=O)(=O)Nc2ccc(N3CCOCC3)cc2)n1C	Dicer processing 3.6
Cc1cc(C(=O)N/N=C/c2ccccc2O)c2cc(Br)ccc2n1	none
CC(=O)Nc1ccc(S(=O)(=O)Oc2ccccc2Cl)cc1	none
CS(=O)(=NC(=O)c1ccc(C(F)(F)F)cc1)c1ccccc1 (stereo unspecified)	none
CCOC(=O)c1cnc2n(c1=O)CCS2	Dicer processing 3.2
CCOc1ccc(C2C(C(=O)OC(C)C)C(=O)CC(C)(O)C2C(=O)OC(C)C)cc1 (stereo unspecified)	none
O=C(c1cccs1)C(O)c1cccs1 (stereo unspecified)	none
CCOc1ccc(/C=C/c2nc(-c3ccc(OC)c(OC)c3)no2)cc1OCC	Dicer processing 5.2
CN(C)S(=O)(=O)c1ccc(/C(O)=C2\C(=O)C(=O)N(CCN3CCOCC3)C2c2ccccc2)cc1 (stereo unspecified)	none
Cc1cccc(C)c1NC(=S)NNC(=O)c1ccccc1Cl	none
CCSCCOC(=O)C1=C(C)NC2=C(C(=O)CCC2)C1c1ccc(OC)c(Br)c1 (stereo unspecified)	none
Fc1ccc(CN2C3=NCCCN3c3ccccc32)cc1	none
COc1ccc(CCNC(=S)Nc2c(Br)cc(F)cc2Br)cc1OC	none
Cc1cc2n(n1)C(c1cccc(O)c1)Nc1c(C)cccc1-2 (stereo unspecified)	Dicer processing 4.32
O=C(NNc1ccc(-c2csnn2)cc1)Nc1ccc(Cl)cc1	none
CN1CCN(S(=O)(=O)c2ccc3ccccc3c2)CC1	none
CCCCCn1c(NCCO)nc2c1c(=O)[nH]c(=O)n2C	Dicer processing 3.6
N#C/C(=N\Nc1cc(C(F)(F)F)cc(C(F)(F)F)c1)S(=O)(=O)c1cccs1	none
CCCCOc1ccc(C2c3c(oc4ccccc4c3=O)C(=O)N2c2nnc(C)s2)cc1OC (stereo unspecified)	none
CN(NC(=O)NC(=O)c1ccc(F)c(Cl)c1)c1ccc([N+](=O)[O-])cn1	none
O=C1Nc2ccc(I)cc2/C1=C/c1cc(Br)c(O)c(Br)c1	Dicer processing 4.48
O=C1CSC(=O)N1c1ccc(Cl)cc1	none
CCOC(=O)c1nn(-c2ccc(Cl)cc2)c2nc3ccccc3n12	none
CC(C)(C)NNC(=S)Nc1ccc(Cl)c(Cl)c1	none
CCSCCOC(=O)C1=C(C)NC2=C(C(=O)CCC2)C1c1ccc(-c2ccccc2)cc1 (stereo unspecified)	none
c1ccc(-c2nnc3c4cnn(-c5ccccc5)c4ncn23)cc1	Dicer processing 3.1
Cc1sc2ncnc(SCC(=O)c3ccccc3F)c2c1C	none
Cc1nn2c(c1-c1ccccc1)N=C(c1ccccc1)CC2c1ccco1 (stereo unspecified)	none
CCSCCOC(=O)C1=C(C)NC2=C(C(=O)CCC2)C1c1cccc(Oc2ccccc2)c1 (stereo unspecified)	Dicer processing 6
Cc1ccnc2c(N3C(=O)C4CC=C(Cl)CC4C3=O)cccc12 (stereo unspecified)	none
CCOc1ccc(/C=C/c2nc(-c3ccc(Cl)cc3)no2)cc1OCC	Dicer processing 3.1
COC(=O)c1ccc(C2Nc3c(C)cc(C)cc3-c3cc(C)nn32)cc1 (stereo unspecified)	none
N#CCSc1ccc(OC(F)(F)F)cc1	none
O=C(O)c1ccc(Cn2ccc([N+](=O)[O-])n2)cc1	none
O=C1CC(c2ccccc2Cl)c2c(n[nH]c2-c2ccccc2)N1 (stereo unspecified)	none
CSc1ccc(C2Nc3ccc(C)cc3-c3cc(C)nn32)cc1 (stereo unspecified)	none
